Compound activity as filed in PubChem.
Hits are enriched below; roughly 4.6% of the tested compounds scored in any of these assays.
D1 PAM = Potentiators of Human D1 Dopamine Receptor: qHTS; AID 504651, 2011; actives 0.036% (n = 360,000); HEK293 TREx D1 cells, calcium flux, dopamine EC20 potentiation; potentiation, % at 10 µM; D(1A) dopamine receptor (Homo sapiens), P21728; in the data active means potentiation above about 30%
Target sequence (P21728 whole entry, looked up): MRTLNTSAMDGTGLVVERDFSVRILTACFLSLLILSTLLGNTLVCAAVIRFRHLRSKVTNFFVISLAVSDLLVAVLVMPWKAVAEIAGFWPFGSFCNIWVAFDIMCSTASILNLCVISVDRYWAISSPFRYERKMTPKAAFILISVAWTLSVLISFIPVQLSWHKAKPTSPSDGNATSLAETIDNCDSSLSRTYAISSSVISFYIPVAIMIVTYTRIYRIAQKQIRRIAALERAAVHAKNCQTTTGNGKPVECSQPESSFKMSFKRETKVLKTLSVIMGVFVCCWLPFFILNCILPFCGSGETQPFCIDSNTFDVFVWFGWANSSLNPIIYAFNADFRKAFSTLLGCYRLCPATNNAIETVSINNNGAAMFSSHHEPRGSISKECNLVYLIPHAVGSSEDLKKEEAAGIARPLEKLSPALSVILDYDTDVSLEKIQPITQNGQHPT
TRHR PAM = qHTS for Small Molecule Agonists and Allosteric Enhancers of Human TRH Receptor: Primary Screen for Enhancers. enhancement, % at 2 µM. Thyrotropin-releasing hormone receptor (Homo sapiens), P34981. TRHR cells, fluo-8 calcium fluorescence, EC20 TRH enhancement. actives 0.66% (n = 360,000); in the data active means enhancement above about 30%
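Enhancer read-out: after compound pinning and an initial kinetic agonist-mode read, an EC20 of TRH (10 nM final) was injected and fluo-8 calcium signal (Ex 480/Em 530) followed at 1 s/cycle for 100 cycles in TRHR-expressing cells.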
D1 antagonist = Antagonist of Human D 1 Dopamine Receptor: qHTS | HEK293 TREx D1 cells, calcium flux, dopamine EC80; stronger effect = lower value | activity change, negative = inhibition, % at 10 µM | actives 3.2% (n = 360,000); in the data active means activity change below about -30%
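Antagonism measured as reduced calcium response to an EC80 dopamine addition following 180 s compound pre-read; cells were inducible HEK293 Trex D1 plated overnight at 30 C, read kinetically at 1 cycle/sec.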
Epigenetic reg = Quantitative High-Throughput Screen for Regulators of Epigenetic Control. murine LDR cells, GFP reporter derepression, 30 h. Potency, µM (top dose mostly 53.9 µM), actives largely listed as activators. actives 0.2% (n = 280,000). AID 1865, 2009; active means well fitted activation curve with a large enough effect; further: nearly all actives have a fitted effect of over 60% in size
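Derepression of a silenced CMV-GFP reporter in murine LDR cells is scored by enumerating GFP-positive cells with a laser-scanning microplate cytometer after 30 hours of treatment at 37 C.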
D1 ag = Allosteric Agonists of the Human D1 Dopamine Receptor: qHTS; activation, % at 2 µM; AID 504660, 2011; actives 1% (n = 360,000); HEK293 T-REx D1 cells, calcium flux, agonist mode
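Agonism was scored from calcium flux recorded over 180 s (1 read/s) after pintool compound addition, following a 10-cycle baseline. Cells were inducible force-coupled HEK293 TREx D1, plated overnight at 30 C and loaded with no-wash calcium dye.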
TRHR ag = qHTS for Small Molecule Agonists and Allosteric Enhancers of Human TRH Receptor: Primary Screen for Agonists. Thyrotropin-releasing hormone receptor (Homo sapiens), P34981. AID 493084, 2011. actives 0.18% (n = 360,000). activation, % at 2 µM. TRHR cells, calcium flux fluo-8, FDSS agonist mode
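TRHR-expressing cells loaded with fluo-8 calcium dye; 23 nL library compound pin-transferred, kinetic FDSS fluorescence (Ex 480/Em 530) recorded about 180 s for agonist-induced calcium release, before a 10 nM TRH EC20 addition for potentiator mode.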
Large screens that a line does not name were inactive; ! = a repeat was not active. Unless noted, no stated cut-off is given here; in the data, active means activation above about 30%; inactive means the rest.

Cc1ccccc1C(=O)N/N=C/c1cccc2ccccc12	D1 antagonist -89.1 (no result: Epigenetic reg)
COc1ccc(NC(=O)CSc2nc(O)c(Cc3ccccc3)c(=O)[nH]2)cc1	TRHR PAM 31.7
CN1CCN(c2nc(-c3ccco3)cc(C(F)(F)F)n2)CC1	D1 antagonist -67.8
CC1CCN(CCOCCOc2ccccc2Br)CC1	D1 antagonist -48
CNC(=O)Nc1ccc2nc(C)oc2c1	none
CCS(=O)(=O)N1CCC(C(=O)NCc2ccc(F)cc2Cl)CC1	none
Cc1oc2ncn(C)c(=O)c2c1C(=O)NCc1ccccc1	none
CC(C)CN(CC(C)C)S(=O)(=O)N1CCC(C(=O)NCc2ccc(F)cc2)CC1	D1 antagonist -67
Cc1ccc(N2C(=O)CC(N3CCN(c4ccccn4)CC3)C2=O)cc1 (centres undefined)	none
CC(=O)NC1=NN(C(C)=O)C(C)(c2cccs2)S1 (centres undefined)	none
Cc1[nH]nc2c1C1(CCOC1C)C(C#N)=C(N)O2 (centres undefined)	D1 antagonist -35.3
O=C(C1=C(O)C(=O)N(CC2CCCO2)C1c1cccnc1)c1ccco1 (centres undefined)	D1 antagonist -30
CCCC12CN3CC(CCC)(CN(C1)C3c1ccc(OCc3ccccc3)cc1)C2=O (centres undefined)	none
COc1ccc(OC)c(-n2c(-c3ccc(S(C)(=O)=O)cc3)cc(C=O)c2C)c1	none
CCOc1ccccc1Nc1ncnc2c1cnn2-c1ccc(C)cc1	D1 antagonist -41.0
CSc1nc2cc(S(=O)(=O)N3CCCCC3)ccc2s1	D1 antagonist -30.9
Clc1ccc(-c2nnc3n2CCCC3)cc1	none
CC(=O)Nc1ccc(NC(=O)c2ccc3c(c2)N(Cc2cccc(Cl)c2)C(=O)c2ccccc2S3(=O)=O)cc1	none
COc1ccc(/C=C/C(=O)Nc2ccc(C)cc2)cc1	D1 antagonist -64.5
O=C(CSc1ccc(S(=O)(=O)N2CCOCC2)cn1)Nc1ccc(F)c(F)c1	D1 antagonist -57 (no result: Epigenetic reg)
COc1ccc(C2c3c4c(n(C)c3CCN2C)CCN(C)C4c2ccc(OC)cc2)cc1 (centres undefined)	D1 antagonist -31
O=C(O)c1cc(-c2ccc3c(c2)OCO3)nc2ccc(Cl)cc12	TRHR PAM 33.5 (no result: Epigenetic reg)
COC(=O)C/C=C/[C@@H](C)[C@H](NC(=O)OCC(Cl)(Cl)Cl)c1cccc(OC)c1	none (no result: D1 PAM, TRHR PAM, D1 antagonist, D1 ag, TRHR ag)
O=C(COCc1cc(-c2cccs2)on1)Nc1cccc(Cl)c1Cl	none
CCOc1ccc(NS(=O)(=O)c2ccc(C(=O)NCC3(N(C)C)CCCCC3)cc2)cc1	none (no result: Epigenetic reg)
CC(C)OP(=O)(c1ccc(N(C)C)cc1)C(Nc1ccccc1)c1ccccc1 (centres undefined)	D1 antagonist -40
CN1CCN(c2ccc(NC(=O)COc3ccccc3Cl)cc2)CC1	D1 antagonist -70
CC(=O)c1ccc(NC(=O)Nc2ccncc2)cc1	none (no result: D1 antagonist)
CC(Oc1ccccc1)C(=O)Nc1ccc(OCc2cc(=O)n3ccsc3n2)cc1 (centres undefined)	none
Cc1ccc2cc(CN(Cc3cccs3)Cc3nnnn3C(C)(C)C)c3nnnn3c2c1	TRHR PAM 32.1
Cc1ccc(NC(=O)c2sc3ncn(Cc4cccc(F)c4)c(=O)c3c2C)c(Br)c1	none
O=C(Nc1ccc(Cl)cc1)c1cc(S(=O)(=O)N2CCCc3ccccc32)ccc1F	none
COCCNC(=O)Cc1ccc(NC(=O)N2CCCCc3ccccc32)cc1	none
CN(C)/N=C/c1ccc([N+](=O)[O-])cc1[N+](=O)[O-]	none
COc1ccc(N2CCN(CCNC(=O)Nc3ccc(Cl)cc3)CC2)cc1	D1 ag 38
